Hits are enriched below; roughly 3.7% of the tested compounds scored in any of these assays.
PfHsp90 yeast 2: growth inhibition of yeast expressing Plasmodium Hsp90 | inhibition, % at 9.4 µM | 310,000 compounds, 0.32% hits | AID 504621 | S. cerevisiae expressing PfHsp90, BacTiter-Glo ATP, 48 h; yeast lacking PDR1 and PDR3 efflux regulators;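 active means every replicate shows inhibition above about 80%, whatever the replicate mean, limit read from the data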;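 further: 0% = DMSO neutral controls and 100% = 20 µM radicicol positive controls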
NLRP3 yeast inh: NALP3 inhibition in yeast | Yeast reconstituted NLRP3/ASC/caspase-1, beta-gal luminescence, 24 h | inhibition, % at 10 µM | 330,000 compounds, 0.39% hits | AID 2825;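 active means inhibition of 50% or more; inactive means inhibition below 50%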;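 further: plate controls were induced DMSO wells for no effect and uninduced yeast grown without galactose for full effect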
tim23-1 inh: inhibits growth of tim23-1 mutant yeast | inhibition, % at 20 µM | S. cerevisiae tim23-1 growth, BacTiter-Glo luminescence, 24 h | 330,000 compounds, 1.3% hits;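 active means growth inhibition of the mutant yeast at or above 50%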;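 further: temperature-sensitive mutant grown at 25 °C; plate controls were DMSO-treated mutant yeast for no effect and medium wells lacking yeast for full effect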
TIM10 inh: growth inhibitors of TIM10 yeast strain. S. cerevisiae TIM10 strain growth, BacTiter-Glo luminescence, 24 h. inhibition, % at 10 µM. 330,000 compounds, 1.4% hits. AID 463195;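 active means inhibition of 40% or more at the single tested concentration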;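 further: wild-type TIM10 isogenic control strain grown at permissive 25 °C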
tim10-1 inh: inhibits growth of tim10-1 mutant yeast. S. cerevisiae tim10-1 ts strain growth, BacTiter-Glo, 24 h. inhibition, % at 20 µM. 330,000 compounds, 2.2% hits. AID 463190;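 active means inhibition of at least 40%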;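 further: mutant grown at 25 °C; 0% = DMSO wells with yeast and 100% = wells holding no yeast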
TIM10 conf: confirmation of TIM10 yeast growth inhibitors; 4,600 compounds, 63% hits; AID 463215; shares compounds with TIM10 inh; inhibition, % at 10 µM; S. cerevisiae tim10 strain growth, BacTiter-Glo luminescence, 24 h;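 active means inhibition of yeast growth at or above a set limit in either of two replicates at 10 µM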;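 further: this counterscreen used the strain with wild-type TIM10; 0% = yeast with DMSO and 100% = medium wells lacking yeast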
tim23-1 confirm: confirmation of tim23-1 mutant yeast growth inhibitors. shares compounds with tim23-1 inh. S. cerevisiae tim23-1 growth, BacTiter-Glo luminescence, 24 h. inhibition, % at 20 µM. 4,400 compounds, 83% hits. AID 463218;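 active means inhibition above about 39% in either of two replicate wells at 20 µM, limit read from the data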;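 further: temperature-sensitive tim23-1 mutant grown at 25 °C; 0% = DMSO wells with yeast and 100% = medium wells without yeast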
* = called active by the depositor; u = inconclusive; x = not tested or not shown.

SMILES	PfHsp90 yeast 2	NLRP3 yeast inh	tim23-1 inh	TIM10 inh	tim10-1 inh	TIM10 conf	tim23-1 confirm
O=C(Nc1nc(-c2ccccc2)cs1)c1cccs1	6.2	17.2	53.4*	43.6*	34.3	5.2	54.6*
O=C(Oc1ccc(C(=S)N2CCOCC2)cc1Br)c1cc(Cl)ccc1Cl	x	18.0	24.5	47.2*	32.4	15.2	x
O=C(c1ccc([N+](=O)[O-])o1)N1CCN(Cc2ccccc2)CC1	-12.3	17.5	39.9	43.1*	33.2	37.6*	x
N#CC1=C(N2CCCCC2)c2cc3c(n2C1=O)CCCC3	-20.9	22.3	51.6*	44.5*	34.1	32.7*	56.8*
CCC(CO)Oc1cc(NC(=O)c2ccccc2[N+](=O)[O-])c2ncn(C(C)C)c2c1 (stereo not drawn)	-28.6	1.6	-6.7	4.5	0.6	x	x
COc1ccccc1-n1cc(-c2ccccc2)[nH]c1=S	-10.8	5.0	45.9	31.1	10.9	x	x
COc1cccc(C(=O)Oc2c(Br)cc(Br)cc2/C=N/NC(=O)c2cc(C)[nH]n2)c1	-26.8	17.9	28.5	20.7	6.4	x	x
CC(C)OCCCNC1=C(Cl)C(=O)c2ccccc2C1=O	x	19.3	46.4	2.2	30.2	x	x
O=C(Nc1ccc2nc(-c3ccccc3)[nH]c2c1)c1cccs1	-26.1	13.8	59.4*	46.8*	-22.4	19.9	69.2*
Cc1cccc(OCC(O)CN2CCN(c3ccccn3)CC2)c1C (stereo not drawn)	-28.7	8.8	-6.0	97.6*	-6.4	1.2	x
Cc1ccc(C(=O)CC(=O)c2ccccc2)cc1	13.3	20.2	27.1	9.2	11.8	x	x
Cc1c2cnn(CC(=O)NCCN3CCOCC3)c(=O)c2c(C)n1Cc1ccccc1F	6.1	x	x	x	x	x	x
S=C1NC2(CCCCC2)NN1c1ccccc1	-4.6	21.7	-31.4	-31.9	2.4	x	x
CN(C)C(=S)NC(=S)Nc1ccc2ccccc2c1	-154.4	x	x	x	x	x	x
O=C(CSc1ccc(-c2ccccc2)nn1)Nc1ccc2c(c1)OCCO2	-26.5	24.4	54.9*	55.5*	36.2	58.5*	79.2*
CCc1ccc(N2CC(C(=O)Nc3ccc4c(c3)OCCO4)CC2=O)cc1 (stereo not drawn)	24.5	19.7	32.6	-4.5	19.8	x	x
C#CCOCCOCCOCCNc1nc(N2CCN(C(=O)CCCCCCCCCCNC(=O)[C@H](CCCCN)n3cc(C)nn3)CC2)nc(N2CCN(C(=O)CCCCCCCCCCNC(=O)[C@@H]([C@H](C)CC)n3cc(CCCCCN)nn3)CC2)n1	21.8	31.2	36.7	6.5	33.7	x	x
O=C(N=C1c2ccccc2CN1c1ccc(F)c(F)c1)c1cccnc1	0.3	5.6	42.4	48.6*	33.0	12.6	x
CC1=CC(C)(C)NC(=S)N1c1cc(C)cc(C)c1	7.6	-8.3	29.5	45.2*	33.1	21.6	x
O=c1c(Cl)c(N/N=C/c2ccc(Br)cc2)cnn1-c1ccccc1	-43.9	6.5	35.8	40.3*	22.9	-3.9	x
COc1ccc(-n2c(C)cc(C(=O)CSc3ccc(NC(C)=O)cc3)c2C)cc1	-4.4	2.6	62.0*	41.0*	30.3	31.2	48.9*
CC(=O)Nc1ccc(SCC(=O)c2cc(C)n(-c3ccccc3)c2C)cc1	-27.7	2.4	53.9*	47.9*	35.1	43.9*	53.3*
Cn1c(SCC(=O)N(Cc2ccccc2)C(C)(C)C)nc2ccccc21	-15.7	15.3	49.1	40.4*	32.7	23.7	x
CCN(CC)C(=O)c1cc([N+](=O)[O-])cc2c1-c1ccc([N+](=O)[O-])cc1C2=C(C#N)C#N	-3.3	11.2	50.6*	40.5*	36.8	22.1	74.3*
COc1ccc(S(=O)(=O)N2CCOCC2)cc1NC(=O)Cc1coc2cc(C)c(C)cc12	-25.0	13.6	6.8	14.1	4.1	x	x
SMILES	PfHsp90 yeast 2	NLRP3 yeast inh	tim23-1 inh	TIM10 inh	tim10-1 inh	TIM10 conf	tim23-1 confirm
Cc1ccc(C(=O)OCC(=O)NCC2COc3ccccc3O2)cc1 (stereo not drawn)	-40.7	22.8	15.8	7.2	19.4	x	x
O=C(CCN1CCOCC1)N/N=C/c1cc(Br)cc(Br)c1O	-48.3	32.0	62.8*	57.9*	36.8	50.2*	62.4*
Cc1ccc(-c2cc(O)cc3sc(=O)oc23)cc1C	-49.9	25.2	71.3*	53.5*	23.2	68.0*	6.8
C=C(C)Cn1c(=O)c2c(nc3n2CCCN3CCc2ccccc2)n(C)c1=O	-2.1	20.0	17.7	11.6	8.9	x	x
CC1CCCC(NC(=O)CCC(=O)N2CCOc3ccccc32)C1C (stereo not drawn)	14.2	13.3	10.4	6.5	11.2	x	x
N/C(=N/O)c1nc(N2CCCC2)nc(N(c2ccccc2)c2ccccc2)n1	20.8	-15.1	47.9	53.3*	32.6	36.5*	x
CCOc1ccc(NC(=O)CN(C)C(=O)c2cc([N+](=O)[O-])ccc2Sc2ccccc2)cc1OCC	-4.3	x	x	x	x	x	x
Cc1ccc(C2CC2C(=O)NNC(=S)Nc2cccc(Cl)c2)cc1 (stereo not drawn)	4.5	4.9	15.4	17.8	35.0	x	x
CC[n+]1c(/C=C2\Sc3ccccc3N2C)ccc2cccc(C)c21	-34.5	x	x	x	x	x	x
Cn1c(SCC(=O)N/N=C/c2ccc([N+](=O)[O-])s2)nnc1-c1ccccc1	u	22.4	43.3	71.0*	28.1	82.1*	x
Cc1ccc2nc(-c3ccc4c(c3)OCCO4)cn2c1	-5.7	38.8	51.2*	74.3*	34.4	75.6*	52.1*
O=C(c1cccc(Cl)c1)N1CCN(Cc2ccc3c(c2)OCO3)CC1	-2.0	8.9	7.5	-4.4	8.0	x	x
CN(CCNC(=O)C1CCN(c2ncnc3c2nc2n3CCCCC2)CC1)Cc1ccccc1	-4.5	20.7	-13.8	-13.5	-1.2	x	x
CCC(C)n1c(SCC(=O)Nc2cc(C(C)(C)C)nn2-c2ccccc2)nc2ccccc2c1=O (stereo not drawn)	12.4	10.0	41.4	40.7*	29.6	25.0	x
Cc1cc2cc(C=O)c(Cl)nc2cc1C	7.3	31.2	64.2*	44.5*	34.3	28.1*	80.6*
COc1cc([N+](=O)[O-])cc2sc(NC(=O)c3c(F)cccc3F)nc12	-19.0	-6.3	51.7*	47.0*	37.1	43.6*	50.7*
COc1ccc(-c2coc3cc(O)cc(O)c3c2=O)cc1OC	-10.0	9.8	3.9	13.5	-2.3	x	x
Cc1ccc(S(=O)(=O)CC(=O)NCc2ccc(Cl)cc2)cc1	3.3	4.9	11.0	10.2	12.9	x	x
Oc1c(Cl)cc(Cl)cc1C=Nc1ccc(N2CCOCC2)cc1	-20.6	14.7	73.9*	65.7*	16.3	17.5	38.5*
Fc1ccccc1Cc1noc(CN(Cc2ccccn2)CC2CCCO2)n1 (stereo not drawn)	35.4	6.5	21.7	2.3	19.3	x	x
NNC(=O)c1cc2cc(OC(F)(F)F)ccc2[nH]1	24.9	7.8	57.6*	50.4*	28.6	40.4*	49.7*
O=C(NC(=S)N1CCN(c2ccccc2)CC1)c1ccccc1	x	8.6	48.4	31.5	30.9	x	x

Source: PubChem BioAssay (several laboratories)
